# Hits are enriched below; roughly 3.6% of the tested compounds scored in any of these assays.
# BoNT F protease – blocks Botulinum neurotoxin F light chain protease. Multiplex microsphere protease cleavage assay, flow cytometry. inhibition, % at 10 µM. 360,000 compounds, 0.22% hits; in the data active = inhibition above about 35%, passing the limit was not always enough; inconclusive = no clear call, values can overlap the other calls; also: plate controls were buffer without enzyme for full effect and enzyme alone for no effect
# MazF activator – increases E. coli MazEF RNase cleavage of RNA; P0AE70; FAM/BHQ RNA-DNA oligo cleavage fluorescence, 5 h; activation, % at 20 µM; 350,000 compounds, 0.32% hits; in the data active = activation above about 50%
# Bead autofluor – counter-screen for toxin protease inhibitors: compound fluorescence | 360,000 compounds, 3.1% hits | fluorescence intensity (concentration not given with the values) | compound autofluorescence counterscreen, microsphere flow cytometry; hits give high values; in the data active = fluorescence intensity above about 16000; inconclusive = no clear call, values can overlap the other calls
# BoNT-A LC inh2 – blocks Botulinum neurotoxin A light chain protease; 360,000 compounds, 0.17% hits; inhibition, % at 10 µM; AID 588499; multiplex microsphere protease substrate cleavage, flow cytometry; also: plate controls were buffer without enzyme for full effect and enzyme alone for no effect
# Anthrax LF inh2 – inhibitors of Bacillus anthracis lethal factor protease. P15917. multiplex microsphere protease cleavage assay, LF. inhibition, % at 10 µM. 360,000 compounds, 0.12% hits; also: plate controls were buffer without enzyme for full effect and enzyme alone for no effect
# * hit, by the source's call; ? = inconclusive; nt = no result shown. Rule as the data show it, unless noted: active = inhibition above about 30%; inconclusive = no clear call, values can overlap the other calls; inactive = below that.
SMILES,BoNT F protease,MazF activator,Bead autofluor,BoNT-A LC inh2,Anthrax LF inh2
Cc1ccccc1OCC(O)COc1ccccc1C,-9,-3,?,0,1
O=c1[nH]c2cccnc2n1Cc1ccco1,-4,-1,21423*,?,0
CCC(Sc1nc2ncccc2[nH]1)C(=O)NC1CCC(C)CC1 (stereo not given),1,138*,6669,1,-3
Cc1ccc(C2=N/C(=C\c3cccs3)C(=O)N2Nc2ccccc2)cc1,51*,-5,2321,120*,64*
CC(=O)Nc1cc(=O)c2cccnc2[nH]1,-2,-15,3564,0,-3
COc1ccccc1CN1CC(C(=O)N2CCC(C(=O)c3ccccc3)CC2)CCC1=O (stereo not given),-1,-1,5776,-2,-5
C=CCn1c(=O)c(C(=O)Nc2ncccc2C)c(O)c2ccccc21,-2,-16,3091,0,2
CCC(=O)Nc1ccccc1C(=O)OCC(=O)c1ccc2ccccc2c1,-1,4,23453*,-1,-4
C=CCn1c(Cc2ccc(OC)cc2)nnc1SCC(N)=O,2,-7,22116*,2,-6
OC(COc1ccc2cc(Br)ccc2c1)CN1CCCC1 (stereo not given),-5,8,23249*,-3,-4
O=C(O)CCC(=O)NNC(=O)CCC1CCCCC1,1,14,2042,-1,2
COc1ccc(N2C(=O)NC(NC(=O)c3ccncc3)(C(F)(F)F)C2=O)cc1 (stereo not given),2,1,22275*,1,3
O=C(CCC1CCCCC1)NNC(=O)NC12CC3CC(CC(C3)C1)C2,0,-2,23967*,?,0
COC(=O)Nc1nnc(/C=C/c2ccccc2)s1,0,2,1955,-1,-1
COCC(C)NC(=O)C(C)Oc1ccccc1 (stereo not given),-2,4,2082,0,-2
O=[N+]([O-])c1ccc(-c2cn3nc(-c4ccccc4)c(-c4ccccc4)nc3n2)cc1,nt,164*,nt,nt,nt
Cc1ccc(-c2cc3nc(C)cc(NCc4ccco4)n3n2)cc1,7,-6,16495*,2,-4
CC(=O)COc1coc(CN2CCN(c3ccc(F)cc3)CC2)cc1=O,-2,1,4587,0,0
CCC(C)(C)NC(=O)C(c1ccc(C)cc1)N(CC1CCCO1)C(=O)c1csnn1 (stereo not given),-6,-3,2987,-3,-9
CC(=O)NC(Cc1cc(C)ccc1C)C(=O)N1CCN(C(=O)c2ccc(Br)cc2)CC1 (stereo not given),1,2,2462,0,-2
COc1ccc(NC(=O)N2c3ccccc3CC2C)cc1OC (stereo not given),-1,-6,9172,1,-10
Clc1ccccc1-c1nnc(-c2ccccc2Cl)o1,-2,-5,9311,0,-7
CC(O)(c1ccc(F)c(F)c1)c1nc(-c2ccccc2)cs1 (stereo not given),-8,nt,3547,0,-8
N#Cc1nc(COc2ccc(Br)cc2)oc1NCCN1CCOCC1,-2,-10,23449*,-2,0
C=C(C)Cn1c(=O)c2c(nc3n2CC(C)CN3Cc2ccccc2)n(C)c1=O (stereo not given),-2,-6,5358,0,1
SMILES,BoNT F protease,MazF activator,Bead autofluor,BoNT-A LC inh2,Anthrax LF inh2
CCn1c(SCC(=O)Nc2nc3ccc(OC)cc3s2)nc2c1c(=O)n(C)c(=O)n2C,4,-10,21795*,5,-5
COCCNC(=O)C1(C)CCCN(Cc2ccc(C)c3ccccc23)C1 (stereo not given),-2,nt,3461,0,-6
CCCCn1nnnc1C(c1ccccc1)N1CCN(c2ccc(OC)cc2)CC1 (stereo not given),-12,nt,6496,-1,2
CC1=C(C(=O)N2CCOCC2)CC(CC(=O)NC2CC2)C(=O)N1Cc1ccc(F)cc1 (stereo not given),3,nt,5866,0,-3
CC(C)N(C(=O)[C@H]1CC(CC(=O)NCC23CC4CC(CC(C4)C2)C3)C(=O)N2CCc3c([nH]c4ccccc34)[C@]12C)C(C)C (stereo not given in full),0,4,3033,0,-15
COc1cc(C(=O)N(C)CC2CCN(CCc3cccc(C(F)(F)F)c3)CC2)ccc1C,?,7,4671,-1,3
COc1ccccc1Cc1c(-c2cccc(Cl)c2)nc2ccc(C)cn12,2,nt,4995,1,9
N#Cc1c(=O)c2nc(NCCCO)ncc2n2c(=O)c3ccccc3[nH]c12,3,7,1991,1,-1
Nn1c(SCC(=O)Nc2ccc3c(c2)OCCO3)nnc(CCC(=O)O)c1=O,-1,1,5342,-1,-2
CN1CCN(CCc2nc3cc(NC(=O)COc4ccccc4)ccc3n2C)CC1,-3,-2,9293,1,2
Cc1ccccc1OCc1nc2ccc(S(=O)(=O)N3CCOCC3)cc2[nH]1,-12,-6,22238*,-8,0
CCN1C(=O)c2ccccc2S(=O)(=O)c2ccc(C(=O)NCCOC)cc21,61*,3,2966,2,10
O=C(Nc1cccc2c1CCCC2)c1cc(C2CCCCN2C(=O)OCCF)on1 (stereo not given),2,nt,4078,0,-2
CCc1ccccc1-n1c(-c2ccncc2)n[nH]c1=S,-2,-1,22962*,-2,-3
CCC(C(=O)Nc1ccon1)c1ccccc1 (stereo not given),-9,-4,6148,-4,-4
Cn1c(=O)c2c(nc(CN3CCC(C(N)=O)CC3)n2CCc2ccccc2)n(C)c1=O,3,4,19348*,?,-1
COc1ccc2cc3c(N)c(C(=O)NCc4ccco4)sc3nc2c1,-10,67*,4228,5,2
CCCc1c(-c2cccc(Cl)c2)ncn1CCc1ccccc1OC,-9,nt,5907,0,2
COCCCNC(=O)CSc1nc2ccccc2c(=O)n1CCCC(=O)NCC1CCCO1 (stereo not given),-1,6,22765*,?,-3
CC(=O)CSc1nnc(-c2ccc(S(=O)(=O)N3CCOCC3)cc2)n1C,3,3,6054,-1,-1
COCCCNC(=O)C1c2ccccc2Oc2ccccc21,42*,4,3595,0,9
COC(=O)CN(c1ccccc1)S(=O)(=O)c1ccccc1,-23,2,6968,-2,-4
CN(C)c1nc2n(c(=O)n1)C(C#N)CS2 (stereo not given),-2,-5,16338*,0,2
COc1cccc(C(c2c(O)nc(SC)n(C)c2=O)c2c(O)nc(SC)n(C)c2=O)c1,4,0,21226*,2,-4
Cc1ccc(S(=O)(=O)N2CCC(C(=O)NCc3ccncc3)CC2)cc1,1,7,21375*,2,0
O=C(CNCCC1=CCCCC1)Nc1ccccc1N1CCCCC1,-11,-7,17116*,-3,-8
CCCNC(=S)Nc1ccc(Oc2ccccc2)cc1,-3,-2,20489*,0,-2
O=C(C[C@H]1C(=O)N(c2ccccc2)C[C@@H]1Cc1ccccc1)Nc1ccccc1,0,4,3536,0,-7
